About 83,000 compounds went through this panel and 20% of them were active in at least one assay; those are over-represented in the sample as a whole.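 For each line, cells grew in 96-well plates with the test compound present at a single concentration for 48 hours.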 Values without a mark were called inactive. Calls of active or inactive are those of the source. How the source made its calls: active means growth percent below 10; inactive means the rest.
Tests used:
Experiment in all cases: NCI-60 one-dose screen, 48 h (100 = growth as untreated, 0 = no growth, -100 = all killed)
Conditions in all cases: 10 µM unless noted
HCT-15 colon = test system: HCT-15 colon
HT29 colon = test system: HT29 colon
SNB-75 CNS = test system: SNB-75 CNS
SNB-19 CNS = test system: SNB-19 CNS
U251 CNS = test system: U251 CNS
PC-3 prostate = test system: PC-3 prostate
SK-MEL-5 melanoma = test system: SK-MEL-5 melanoma
UACC-62 melanoma = test system: UACC-62 melanoma
LOX IMVI melanoma = test system: LOX IMVI melanoma
SK-MEL-28 melanoma = test system: SK-MEL-28 melanoma

Structure (SMILES)	growth (HCT-15 colon)	growth (HT29 colon)	growth (SNB-75 CNS)	growth (SNB-19 CNS)	growth (U251 CNS)	growth (PC-3 prostate)	growth (SK-MEL-5 melanoma)	growth (UACC-62 melanoma)	growth (LOX IMVI melanoma)	growth (SK-MEL-28 melanoma)
O=C1Nc2c(ccc(Cl)c2Cl)/C1=C/c1ccc(F)cc1	80.6%	91%	76.1%	73.5%	92.8%	79.3%	86.8%	79.6%	81.2%	115%
CCCCCCC/C=C/[C@H]1O[C@]2(O)C(=O)C=C3C[C@@H](O[C@@H]4O[C@H](CO)[C@@H](O)C(O)[C@@H]4O)C[C@@H]3[C@H]2C=C1C (stereo not given in full)	-25% (active)	-12.2% (active)	48.4%	13%	-60.5% (active)	-26.8% (active)	6.77% (active)	-52.4% (active)	-76.1% (active)	-26% (active)
NC(=S)N/N=C(/c1ccccc1)c1ccccc1N	84.7%	54.8%	101%	101%	95.6%	67.3%	92.3%	93.9%	96.1%	109%
C#Cc1cccc(NC(=O)Nc2ccc(NC(=O)CCl)cc2)c1	-63.1% [8.25 µM] (active)	-69.5% [8.25 µM] (active)	-27.9% [8.25 µM] (active)	32.4% [8.25 µM]	-72% [8.25 µM] (active)	8.79% [8.25 µM] (active)	-73.9% [8.25 µM] (active)	-44.3% [8.25 µM] (active)	-74.9% [8.25 µM] (active)	67.6% [8.25 µM]
N#Cc1c(NC(=O)c2cccc(Br)c2)sc2c1CCCC2	45.8%	59.5%	84.4%	81.1%	88.2%	90.9%	89.8%	71.7%	80%	86.3%
COc1ccc(C(=O)c2cc3c(N)c(C(=O)Nc4cccc5ccccc45)sc3nc2C)cc1	18.9%	-68.5% (active)	-11.3% (active)	30.4%	10.5%	24.5%	-12.3% (active)	31.8%	23.7%	59.3%
COc1cnccc1-c1nc2ccc3[nH]ncc3c2c2c1CCCC2	46.1%	51.8%	24.1%	85.3%	83.9%	68.2%	54.1%	38.1%	31.7%	58.6%
O=C(O)CNC(=O)CN1C(=O)c2ccccc2C1=O	105%	110%	90.4%	108%	96.8%	84.1%	99.6%	108%	95%	103%
CC(=O)c1cccc(NS(=O)(=O)c2cccc(C(=O)Nc3ccc(Br)cc3)c2)c1	62.8% [25 µM]	78.4% [25 µM]	70.5% [25 µM]	53.9% [25 µM]	62.7% [25 µM]	48.8% [25 µM]	-13.7% [25 µM] (active)	38.9% [25 µM]	50.5% [25 µM]	71.3% [25 µM]
c1ccc(-c2nn(-c3ccccc3)[n+](-c3ccccc3-c3ccccc3)n2)cc1	101%	5.29% (active)	29.7%	27.9%	15%	2.58% (active)	-25.8% (active)	26.4%	12.5%	48.7%
C1=C2CNCC3=Cc4ccc5ccccc5c4OC23Oc2c1ccc1ccccc21	21.7%	19.1%	34.5%	59.6%	38.9%	39.1%	35.6%	25.6%	18.9%	46.7%
Cc1ccc(/C=C/C(=O)c2ccc(N)cc2)c(C)c1	18.6%	60.9%	97.8%	85.7%	54.1%	91.6%	96%	86.8%	-91.5% (active)	105%
CC(C)Cc1ccc(C(C)C(=O)NCc2ccc(Cn3c(=O)sn(-c4ccc(Cl)cc4)c3=O)cc2)cc1 (stereo not given)	83.2%	75.6%	79.4%	83.9%	65.5%	82.8%	94.1%	66.4%	76.1%	77%
Fc1ccc(C2CC(c3cccc(Nc4ccncc4)c3)=NN2c2ccccc2)cc1 (stereo not given)	2.73% (active)	0.645% (active)	68.2%	79%	18.9%	40.6%	76.4%	88.8%	29.8%	-57% (active)
COc1ccc(-c2c[nH]c(C(=O)O)c2-c2cc(OC)c3c(c2OC)OCO3)cc1	103%	110%	91.6%	101%	104%	103%	102%	95.4%	95.4%	104%
Nc1nnc(C(=O)c2cnc3n(c2=O)CCCCC3)s1	102%	115%	85.7%	102%	101%	101%	98.5%	93.3%	89%	106%
Nc1nc(SN=Nc2ccc(S(N)(=O)=O)cc2)c2[nH]cnc2n1	12.6%	9.84% (active)	5.46% (active)	103%	42.7%	23.8%	46.7%	0.536% (active)	-9.46% (active)	15.6%
O=C(CN1CCOCC1)Nc1ccc2ncnc(Nc3ccc(OCc4cccc(F)c4)c(Cl)c3)c2c1	60%	61%	69.1%	72.2%	77.1%	51.9%	61.5%	84.8%	72.9%	77%
COc1cc(NCCN(CC(C)C)C2CCCC2)c2ncccc2c1	73.8%	71.8%	89.4%	97.6%	94.1%	85.2%	97.2%	92.8%	89.8%	101%
CCCCN(CCCC)CCc1c(C)cc(C)c(CCN(CCCC)CCCC)c1O	36.7%	11.9%	82.8%	22.8%	24.6%	14.1%	0.474% (active)	3.34% (active)	28.2%	23.2%
COc1ccc2c(/C=C3/C(=O)NC(=S)NC3C)cc(=O)oc2c1 (stereo not given)	103%	88.8%	87.3%	102%	94.2%	78.6%	99.4%	96.8%	95.3%	109%
C#CCNC(=O)[C@H](Cc1ccccc1)NC(=O)[C@]12CC[C@@H](C(=C)C)[C@@H]1[C@H]1CC[C@@H]3[C@@]4(C)Cc5c([nH]c6ccccc56)C(C)(C)[C@@H]4CC[C@@]3(C)[C@]1(C)CC2	101%	88.8%	92.9%	90.9%	91.8%	77.8%	102%	93.2%	97.4%	102%
COc1ccc(Cn2nc(-c3ccccc3)c3c2CCc2cnoc2-3)cc1	67.6%	84%	65.5%	82.2%	78%	52.9%	74.5%	51.5%	72.8%	84.8%
CCCCCCCC(=O)Nc1nc2[nH]c(CN3CCN(Cc4cccc(I)c4)CC3)c(CN3CCN(Cc4cccc(I)c4)CC3)c2c(=O)[nH]1	-91.5% (active)	-69.8% (active)	-73.2% (active)	-87.5% (active)	-94.6% (active)	-45.7% (active)	2.56% (active)	-98.1% (active)	-96.6% (active)	-78.1% (active)
CC(C)Sc1nc(NN)c(C#N)c(-c2ccccc2)n1	96.5%	111%	92.7%	95.9%	100%	85.1%	99.7%	90.6%	96.7%	90.4%
COc1ccc(C2CC(n3nnnc3-c3ccccc3)=NN2)cc1 (stereo not given)	52.4%	84.5%	76.9%	88.1%	83.9%	58.4%	70.7%	13.4%	22%	94.6%
O=C1Nc2c(ccc(Cl)c2Cl)/C1=C/c1ccc(O)cc1	90.8%	94.7%	56.7%	68.8%	83.8%	98.1%	87.1%	76.7%	63.7%	123%
